Experimental findings from PubChem BioAssay (NCI) are described below.

This is part of a sample that, as a whole, favours compounds with a hit. Of some 79,000 tested, about 15% had one in any assay. Unmarked numbers belong to inactive results. Calls of active or inactive are those of the source. No stated cut-off is given here; in the data, active means growth inhibition above about 70%; inactive means the rest.

The nature of experiment [1]: NCI Yeast Anticancer Drug Screen. Data for the rad50 strain (AID 155).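 Further: 0% = growth of vehicle-only cultures of the same strain.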 Conditions: S. cerevisiae rad50 strain growth inhibition; at 50.0 µM; stronger effect = higher value. In outline: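 Growth of the mutant yeast was measured after compound exposure and referenced to vehicle-treated cultures.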
Experiment [2] in a line: NCI Yeast Anticancer Drug Screen. Data for the mec2-1 strain (AID 157). Conditions: S. cerevisiae mec2-1 strain, at 50.0 µM, stronger effect = higher value. In outline:
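Mutant yeast (mec2-1) grown with compound; growth inhibition relative to vehicle control reported.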

Experiment [3] is described as follows: NCI Yeast Anticancer Drug Screen. Data for the sgs1 mgt1 strain (AID 161).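 Further: 0% = growth of cultures given vehicle only.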 Conditions: S. cerevisiae sgs1 mgt1 strain, at 50.0 µM, stronger effect = higher value. In a few lines: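 Compounds are added to genetically altered yeast, and growth is compared with cultures given vehicle alone to give percent inhibition.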
Experiment [4] can be described thus: NCI Yeast Anticancer Drug Screen. Data for the cln2 rad14 strain (AID 165).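 Further: 0% = growth equal to vehicle treated cultures.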 The settings on record: S. cerevisiae cln2 rad14 strain, at 50.0 µM, stronger effect = higher value. In a few lines: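 Readout is yeast growth inhibition versus vehicle-treated controls, using a strain with cln2 and rad14 alterations exposed to compound.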
A short description of experiment [5]: NCI Yeast Anticancer Drug Screen. Data for the bub3 strain (AID 167). Conditions: S. cerevisiae bub3 mutant strain, at 50.0 µM, stronger effect = higher value. In a few lines:
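Whole-cell yeast assay. The mutant strain was incubated with compounds, and growth inhibition was determined by comparison with vehicle-treated cells.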

The nature of experiment [6]: NCI Yeast Anticancer Drug Screen. Data for the mlh1 rad18 strain (AID 175). Conditions: S. cerevisiae mlh1 rad18 strain growth inhibition; at 50.0 µM; stronger effect = higher value. In a few lines: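 Genetically defined yeast (DNA repair-deficient) exposed to compounds; growth inhibition determined relative to vehicle.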

Turning to `COCC(=O)Oc1ccc[nH]c1=O`, the growth inhibition was 1.55% in experiment [1]; 2.6% in experiment [2]; 7.85% in experiment [3]; -17.1% in experiment [4]; -7.25% in experiment [5]; 22.2% in experiment [6].
As for `O=C1c2cccc3c([N+](=O)[O-])ccc(c23)C(=O)N1CCc1ccccn1`, the growth inhibition in experiment [1] was 24.9%; in experiment [2], 19.2%; in experiment [3] it was 45.5%; in experiment [4] it was 1.95%; in experiment [5] it was 17.9%; in experiment [6], 26.6%.
On to `O=C(O)c1cc2c(c3c1CCCC3)CCC1CCCC21` (centres undefined), for which the growth inhibition in experiment [1] was 13.2%; in experiment [2] it was 26.4%; in experiment [3], 33.4%; in experiment [4], -6.25%; in experiment [5] it was 20.8%; in experiment [6], 27.9%.
On to `Oc1cc2ccc3c(c2cc1O)CCc1cn[nH]c1-3`, for which the growth inhibition in experiment [1] is 7.1%; in experiment [2], 9.25%; in experiment [3], 17.5%; in experiment [4] it was -0.55%; in experiment [5], 15.8%; in experiment [6], 15.5%.
With `CCOC(=O)C1CCc2ccccc2C1=O` (centres undefined), the growth inhibition in experiment [1] was -2.95%; in experiment [2], -12.3%; in experiment [3], 5.85%; in experiment [4], -3.35%; in experiment [5], 14.6%; in experiment [6], -4.95%.
As for `COc1ccc(/C=C2\C=Cc3ccccc32)cc1OC`, the growth inhibition was -21.8% in experiment [1]; -6% in experiment [2]; 0.7% in experiment [3]; 13.4% in experiment [4]; 10.7% in experiment [5]; 4.75% in experiment [6].
For the molecule `Cc1ccc(CNC(=O)Nc2cccc(Cl)c2)cc1C`, the growth inhibition in experiment [1] is 6.05%; in experiment [2] it was 15.5%; in experiment [3] it was 7.05%; in experiment [4], 1.3%; in experiment [5], 16.8%; in experiment [6], 5.35%.
Consider `O=C(O)C1=NN(c2ccc(S(=O)(=O)O)cc2)C(=O)C1N=Nc1ccc(S(=O)(=O)O)cc1` (centres undefined), for which the growth inhibition in experiment [1] is 7.3%; in experiment [2] it was -0.6%; in experiment [3], 17.1%; in experiment [4], 16.9%; in experiment [5], -1%; in experiment [6], 13%.
Consider `NCCSC(O)(C(F)(F)F)C(F)(F)F`, for which the growth inhibition in experiment [1] was 19.6%; in experiment [2], 8.85%; in experiment [3], 3.05%; in experiment [4], -15.2%; in experiment [5] it was 1.2%; in experiment [6], 23%.
Consider `CN1CCC(c2ccccc2)(c2ccccc2)OC1c1ccccc1` (centres undefined), for which the growth inhibition in experiment [1] is 1.65%; in experiment [2] it was -12.2%; in experiment [3] it was -7.85%; in experiment [4], 1.35%; in experiment [5], 8.85%; in experiment [6] it was -18.2%.
As for `CCCC1=NC(C(F)(F)F)(C(F)(F)F)N=C(N2CCOCC2)O1`, the growth inhibition in experiment [1] is 0.95%; in experiment [2] it was 7.25%; in experiment [3], -2.3%; in experiment [4] it was 4.55%; in experiment [5] it was 27.1%; in experiment [6] it was 1.45%.
In the case of `CC(C)(CCl)c1ccccc1`, the growth inhibition was -10.6% in experiment [1]; -3.1% in experiment [2]; -6.3% in experiment [3]; 0.75% in experiment [4]; 4% in experiment [5]; -0.55% in experiment [6].
Regarding `O=C1c2cccc3c(Br)ccc(c23)C(=O)N1C1CCCCCCCCCCC1`, the growth inhibition in experiment [1] is 99.2% (active); in experiment [2], 99.5% (active); in experiment [3], 99.5% (active); in experiment [4] it was 98.5% (active); in experiment [5], 99.2% (active); in experiment [6], 99.5% (active).
On to `CCCCOC(=O)OCCOCCOC(=O)OCCCC`, for which the growth inhibition in experiment [1] is -7.75%; in experiment [2], 3.1%; in experiment [3], 2.6%; in experiment [4], -70.8%; in experiment [5] it was -9.2%; in experiment [6], 0.35%.
Turning to `CCOC(=O)C1=C(C)OC(C)(OC(C)=O)C1=O` (centres undefined), the growth inhibition was 14.1% in experiment [1]; -1.9% in experiment [2]; 2.8% in experiment [3]; -25.9% in experiment [4]; -6.9% in experiment [5]; 13.8% in experiment [6].
`COc1ccc(C(=O)O/N=C2/CCC/C2=C\c2ccccc2)cc1`: the growth inhibition in experiment [1] is 13.8%; in experiment [2], 13.2%; in experiment [3] it was 33.6%; in experiment [4], 26.4%; in experiment [5], 10.9%; in experiment [6], 8.4%.
As for `CCCCCCCCC(CO)CCCCCC` (centres undefined), the growth inhibition is 15.9% in experiment [1]; -1.05% in experiment [2]; 31.4% in experiment [3]; 1.65% in experiment [4]; -6.4% in experiment [5]; 9.15% in experiment [6].
`CNc1ccc(Oc2ccccc2)cc1[N+](=O)[O-]`: the growth inhibition in experiment [1] is -2.2%; in experiment [2], 6.4%; in experiment [3] it was -11.3%; in experiment [4], -34.6%; in experiment [5], -9.9%; in experiment [6], -11%.
Turning to `COC(=O)CN1C(=O)OC(c2ccccc2)C1=O` (centres undefined), the growth inhibition was -0.4% in experiment [1]; 1.15% in experiment [2]; -4.1% in experiment [3]; 8.15% in experiment [4]; -3.85% in experiment [5]; -13.4% in experiment [6].
Turning to `CCN(S(C)(=O)=O)S(C)(=O)=O`, the growth inhibition in experiment [1] is -7.5%; in experiment [2] it was -2.5%; in experiment [3], -4.65%; in experiment [4], -37%; in experiment [5], 9.55%; in experiment [6] it was -15.8%.
In the case of `Nc1c(F)c(F)c(C(=O)O)c(F)c1F`, the growth inhibition was -16.1% in experiment [1]; -20.6% in experiment [2]; -10.4% in experiment [3]; -3.9% in experiment [4]; -4.8% in experiment [5]; -29.4% in experiment [6].
Turning to `CC(C)CCC[C@@H](C)[C@H]1CC[C@H]2[C@@H]3C[C@@H](O)[C@@]4(O)C[C@@H](O)CC[C@]4(C)[C@H]3CC[C@]12C`, the growth inhibition was 27.6% in experiment [1]; 8.65% in experiment [2]; 14.1% in experiment [3]; -12.4% in experiment [4]; -7.25% in experiment [5]; 19.5% in experiment [6].
As for `COc1ccc(C2SCC(=O)N2c2nncs2)cc1F` (centres undefined), the growth inhibition in experiment [1] is 6.2%; in experiment [2], 1.55%; in experiment [3], 20.9%; in experiment [4], 2.9%; in experiment [5], 12.6%; in experiment [6] it was 20.2%.
On to `S=C(SCc1nc(-c2ccc(Cl)cc2)no1)N1CCSCC1`, for which the growth inhibition in experiment [1] is -1.9%; in experiment [2], -24.9%; in experiment [3], 17.9%; in experiment [4], -2.6%; in experiment [5] it was -3.25%; in experiment [6], -9.4%.
On to `O=C1CCCC/C(=C/c2ccccc2)N1`, for which the growth inhibition is 4.45% in experiment [1]; -7.2% in experiment [2]; -6.7% in experiment [3]; 12.8% in experiment [4]; -21.8% in experiment [5]; 7.85% in experiment [6].
Regarding `C=CCCCCCCCCC(=O)NCCN1CCOCC1`, the growth inhibition is 84.5% (active) in experiment [1]; 93.8% (active) in experiment [2]; 99.2% (active) in experiment [3]; 93.8% (active) in experiment [4]; 91.8% (active) in experiment [5]; 98.2% (active) in experiment [6].
As to `COc1ccc(C2SC(N)=Nc3c2c(C)nn3C(=O)c2ccc(Cl)cc2)cc1` (centres undefined), the growth inhibition in experiment [1] is 3.7%; in experiment [2], -14.8%; in experiment [3], 22.6%; in experiment [4] it was -18.1%; in experiment [5], -11.3%; in experiment [6], 7.8%.
With `COc1ccc(/C=C2\CCN(C(C)=O)C2=O)cc1`, the growth inhibition in experiment [1] is 2.35%; in experiment [2] it was -2.65%; in experiment [3], -7.8%; in experiment [4], 2.6%; in experiment [5] it was 3.25%; in experiment [6], -10.7%.
`O=C(CCC1CCCCC1=O)c1ccc(Br)cc1` (centres undefined): the growth inhibition in experiment [1] was 6.2%; in experiment [2], -15.8%; in experiment [3] it was 12.7%; in experiment [4], -6.95%; in experiment [5], -6.55%; in experiment [6] it was -10.2%.
Turning to `CC1CC=C2C=C(Cl)C=CC2(C)C1C` (centres undefined), the growth inhibition in experiment [1] was 1.8%; in experiment [2], 3.55%; in experiment [3], -2.85%; in experiment [4], -9.2%; in experiment [5] it was 9%; in experiment [6], -1.85%.
For the molecule `Cc1cc(C)c(Br)c(C)c1C`, the growth inhibition in experiment [1] was -17.4%; in experiment [2], 4.15%; in experiment [3], -9.95%; in experiment [4], -53.4%; in experiment [5], 8.5%; in experiment [6], -22.7%.
For the molecule `CCC(=O)n1cc2ccc([N+](=O)[O-])cc2n1`, the growth inhibition in experiment [1] was 1.35%; in experiment [2], 1.35%; in experiment [3], -4%; in experiment [4], -57.8%; in experiment [5], 13.2%; in experiment [6], -3.05%.
Consider `CCN(CC)C(=O)c1cccc(N)c1`, for which the growth inhibition in experiment [1] was 12.6%; in experiment [2], -11.3%; in experiment [3], 11.5%; in experiment [4], 11%; in experiment [5] it was 25.3%; in experiment [6] it was 14%.
Take `Cc1[nH]c(=O)c(C#N)c(C)c1-c1ccccc1`: the growth inhibition in experiment [1] was 16.8%; in experiment [2], -3.9%; in experiment [3], -4.9%; in experiment [4] it was 4.9%; in experiment [5] it was -0.75%; in experiment [6], 1.85%.
With `Cc1ccc(-c2ccno2)cc1`, the growth inhibition in experiment [1] is 1.7%; in experiment [2], 3.15%; in experiment [3] it was 1.25%; in experiment [4], -14.3%; in experiment [5], -8.3%; in experiment [6], 2.25%.
For `CCOC(=O)CC[C@H](NC(=O)c1[nH]cnc1/N=N/N(C)C)C(=O)OCC`, the growth inhibition in experiment [1] is -24.5%; in experiment [2], -41.5%; in experiment [3], -56%; in experiment [4] it was 3.7%; in experiment [5], -12.1%; in experiment [6] it was -36.9%.
Consider `COc1ccc(Nc2cnc3cc(N)ccc3n2)cc1OC`, for which the growth inhibition in experiment [1] is -15.3%; in experiment [2] it was -21.6%; in experiment [3], -38.5%; in experiment [4] it was -8.35%; in experiment [5], -30.3%; in experiment [6] it was 1.7%.
As to `CC(SC(=S)SC(C)C(=O)O)C(=O)O` (centres undefined), the growth inhibition in experiment [1] was 6%; in experiment [2], 15.3%; in experiment [3], 22.3%; in experiment [4], 44%; in experiment [5] it was -6.1%; in experiment [6] it was 15.3%.
`COC(=O)c1cccc2cnccc12`: the growth inhibition was 2.2% in experiment [1]; -5.7% in experiment [2]; 3.6% in experiment [3]; -48% in experiment [4]; 7.65% in experiment [5]; 3.75% in experiment [6].
